# According to PubChem BioAssay (NCI):
# Several values for one entry are separate records, joined by “and”; a condition that tells them apart may be missing. Identical values can stand only once. This is part of a sample that, as a whole, favours compounds with a hit. Of some 83,000 tested, about 20% had one in any assay.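 A percent growth of 40 corresponds to 60% growth inhibition; 0 means no net growth; -100 means all cells died. Active threshold: below 10.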 Activity calls are given as the source filed them.
# Key:
# Assay in all cases: NCI-60 one-dose screen, 48 h (100 = growth as untreated, 0 = no growth, -100 = all killed)
# Details in all cases: 10 µM unless noted
# EKVX NSCLC = test system: EKVX NSCLC
# SN12C renal = test system: SN12C renal
# UO-31 renal = test system: UO-31 renal
# TK-10 renal = test system: TK-10 renal
# ACHN renal = test system: ACHN renal
# CAKI-1 renal = test system: CAKI-1 renal
# CCRF-CEM leukemia = test system: CCRF-CEM leukemia
# MOLT-4 leukemia = test system: MOLT-4 leukemia
# SR leukemia = test system: SR leukemia
# RPMI-8226 leukemia = test system: RPMI-8226 leukemia
# OVCAR-8 ovarian = test system: OVCAR-8 ovarian
# OVCAR-4 ovarian = test system: OVCAR-4 ovarian
# SK-OV-3 ovarian = test system: SK-OV-3 ovarian
# IGROV1 ovarian = test system: IGROV1 ovarian
# OVCAR-3 ovarian = test system: OVCAR-3 ovarian
# NCI/ADR-RES ovarian = test system: NCI/ADR-RES ovarian
# A498 renal = test system: A498 renal
# OVCAR-5 ovarian = test system: OVCAR-5 ovarian
# HS 578T breast = test system: HS 578T breast
Structure (SMILES),growth (EKVX NSCLC),growth (SN12C renal),growth (UO-31 renal),growth (TK-10 renal),growth (ACHN renal),growth (CAKI-1 renal),growth (CCRF-CEM leukemia),growth (MOLT-4 leukemia),growth (SR leukemia),growth (RPMI-8226 leukemia),growth (OVCAR-8 ovarian),growth (OVCAR-4 ovarian),growth (SK-OV-3 ovarian),growth (IGROV1 ovarian),growth (OVCAR-3 ovarian),growth (NCI/ADR-RES ovarian),growth (A498 renal),growth (OVCAR-5 ovarian),growth (HS 578T breast)
Oc1nc(NCCc2ccccc2)sc1/C=C1\C=Nc2ncccc21,40.9% (inactive) and 46% (inactive),33.5% (inactive) and 15.9% (inactive),36.6% (inactive) and 25.2% (inactive),18.8% (inactive) and 34.2% (inactive),-12% (active) and 16% (inactive),54.8% (inactive) and 37.4% (inactive),5.53% (active) and 9.93% (active),8.59% (active) and 11.4% (inactive),-1.51% (active) and 5.6% (active),38.7% (inactive) and 39.2% (inactive),9.67% (active) and 14% (inactive),32.3% (inactive) and 23.8% (inactive),2.11% (active) and 27% (inactive),25.6% (inactive) and 14% (inactive),3.41% (active) and 5.65% (active),58.4% (inactive) and 72.9% (inactive),,,
O=C(O)CSCc1nc2ccccc2[nH]1,117% (inactive),93.1% (inactive),93.3% (inactive),,99.8% (inactive),107% (inactive),,99.5% (inactive),96.5% (inactive),94% (inactive),113% (inactive),107% (inactive),,109% (inactive),106% (inactive),101% (inactive),97% (inactive),110% (inactive),
CC(C)/C(Cl)=N/OC(=O)Nc1cccc(C(F)(F)F)c1,,,,-100% [100 µM] (active),,,,,,,,,,,,,,,
O=C(CCc1ccc(O)cc1)N/N=C/c1cc(Br)ccc1O,91% (inactive),63.7% (inactive),19.5% (inactive),88.9% (inactive),27% (inactive),18.7% (inactive),13.3% (inactive),8.16% (active),26.6% (inactive),45.2% (inactive),56.2% (inactive),34.7% (inactive),61.2% (inactive),,44.4% (inactive),16.7% (inactive),78.5% (inactive),53.3% (inactive),90.3% (inactive)
COc1cc(C(=O)N/N=C/c2ccc(N(C)C)cc2)cc(OC)c1OC,75.7% (inactive),41.3% (inactive),,,45.1% (inactive),68.3% (inactive),8.58% (active),-0.126% (active),6.85% (active),19.6% (inactive),21.2% (inactive),61.7% (inactive),10.9% (inactive),,-11.7% (active),-40.1% (active),-3.05% (active),44.5% (inactive),46.4% (inactive)
O=C(O)CCCCc1ccc([N+](=O)[O-])cc1,107% (inactive) and 126% (inactive),98.9% (inactive) and 96.5% (inactive),82.4% (inactive) and 73.3% (inactive),106% (inactive) and 99.4% (inactive),103% (inactive) and 98.5% (inactive),107% (inactive) and 102% (inactive),97.1% (inactive) and 91.2% (inactive),99.4% (inactive) and 88.5% (inactive),105% (inactive) and 89.5% (inactive),95.4% (inactive) and 87.7% (inactive),114% (inactive) and 102% (inactive),101% (inactive) and 106% (inactive),109% (inactive) and 106% (inactive),,106% (inactive) and 121% (inactive),101% (inactive) and 107% (inactive),84.4% (inactive) and 127% (inactive),,127% (inactive) and 104% (inactive)
CC1OC23CCCCC2C(C#N)(C#N)C1(C#N)C(=N)O3 (configuration not stated),,,,36.7% [100 µM] (inactive),,,,,,,,,,,,,,,
CCOc1ccc2cc(-c3nn(CC4CCN(C)CC4)c4ncnc(N)c34)ccc2c1,101% (inactive) and 56.5% (inactive),83.7% (inactive),,,96.5% (inactive) and 53.9% (inactive),87.6% (inactive) and 85.5% (inactive),90.7% (inactive) and 3.75% (active),70.1% (inactive) and -4.41% (active),65.4% (inactive) and -27.1% (active),75.9% (inactive) and 2.42% (active),94.4% (inactive) and 65.2% (inactive),91.4% (inactive) and 70.5% (inactive),83.1% (inactive) and 85.2% (inactive),81.5% (inactive) and 61.3% (inactive),97.8% (inactive) and 59.3% (inactive),93.7% (inactive) and 63.1% (inactive),74% (inactive) and 23.7% (inactive),88.4% (inactive) and 80.8% (inactive),
Cc1cc(C)c(N)c(Br)c1,110% (inactive) and 97.1% (inactive),110% (inactive) and 101% (inactive),92.3% (inactive) and 87.9% (inactive),,106% (inactive) and 95.4% (inactive),91.4% (inactive) and 74.5% (inactive),97.4% (inactive) and 90.1% (inactive),106% (inactive) and 111% (inactive),98.8% (inactive) and 100% (inactive),100% (inactive) and 96.7% (inactive),123% (inactive) and 106% (inactive),107% (inactive) and 88.6% (inactive),102% (inactive) and 96% (inactive),97.1% (inactive) and 97.7% (inactive),117% (inactive) and 96.8% (inactive),113% (inactive) and 69.2% (inactive),134% (inactive) and 88.8% (inactive),101% (inactive) and 78.3% (inactive),121% (inactive) and 93.6% (inactive)
COc1ccc2cc1Oc1ccc(cc1)C[C@@H]1c3cc(c(OC)cc3CCN1C)Oc1c(OC)c(OC)cc3c1[C@H](C2)N(C)CC3,,,,33.5% [100 µM] (inactive) and -100% [100 µM] (active),,,,,,,,,,,,,,,
CCOC(=O)C(=O)C(CCC(=O)c1ccc2ccccc2c1O)C(=O)OCC (configuration not stated),,,,125% [100 µM] (inactive) and 106% [100 µM] (inactive),,,,,,,,,,,,,,,
CN1CCN(CCC=C2c3ccccc3Sc3ccc(S(=O)(=O)N(C)C)cc32)CC1,80.1% (inactive) and 84.8% (inactive),56.9% (inactive) and 76.4% (inactive),36.7% (inactive) and 56.9% (inactive),70.5% (inactive) and 87.2% (inactive),65.8% (inactive) and 73.1% (inactive),48.5% (inactive) and 94.9% (inactive),54.2% (inactive) and 31.6% (inactive),46.3% (inactive) and 28.2% (inactive),2.47% (active),26.4% (inactive) and 23.4% (inactive),83.8% (inactive) and 95.7% (inactive),80.6% (inactive) and 85.2% (inactive),87.7% (inactive) and 96.7% (inactive),62.1% (inactive) and 58.2% (inactive),91.4% (inactive) and 71.7% (inactive),74.7% (inactive) and 84.9% (inactive),73.5% (inactive) and 62.1% (inactive),,
CC(C(=O)O)n1cc(C#N)c(=O)[nH]c1=O (configuration not stated),95.6% (inactive) and 110% (inactive),98.6% (inactive) and 96.1% (inactive),81.3% (inactive) and 82.4% (inactive),112% (inactive) and 110% (inactive),100% (inactive) and 96.5% (inactive),86.5% (inactive) and 93.1% (inactive),91.6% (inactive) and 103% (inactive),90% (inactive) and 107% (inactive),93.5% (inactive) and 99.9% (inactive),106% (inactive) and 104% (inactive),103% (inactive) and 113% (inactive),108% (inactive) and 110% (inactive),,101% (inactive) and 109% (inactive),116% (inactive) and 101% (inactive),106% (inactive),107% (inactive),94.8% (inactive) and 105% (inactive),114% (inactive) and 113% (inactive)
CC1(C)C2CCC1(CS(=O)(=O)O)C(=O)C2 (configuration not stated),,,,,,,,,,,,95.1% (inactive),,,,,,,112% (inactive)
